According to PubChem BioAssay (Tox21):
“And” between values parts separate entries of the source, which are not always exact repeats. Equal entries are not always repeated. Results filed as inconclusive are left out. Where a call stands in place of a potency, no number is given. Some compounds were tested as several samples or in several runs, with calls that do not always agree. The source made the active and inactive calls. Unless noted, the call rests on the fitted dose curve; in most records, active means well fitted curve in the direction sought with a large enough effect in the repeat runs; inconclusive means weak or mixed curves; inactive means no such curve, though single readings can be large; an effect the other way counts as inactive or inconclusive.

Columns and labels:
[1] = qHTS assay to identify small molecule antagonists of the glucocorticoid receptor (GR) signaling pathway - cell viability counter screen (AID 720693); further: nearly all actives have a fitted effect of over 55% in size; further: potency means the concentration at half of the fitted maximal effect
[2] = qHTS assay for identifying genotoxic compounds that show differential cytotoxicity against isogenic chicken DT40 cell lines with known DNA damage response pathways - wild type cell line (AID 743012); further: nearly all actives have a fitted effect of over 60% in size; further: potency means the concentration at half of the fitted maximal effect
Procedure, shortened: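 Quantitative HTS on parental DT40 cells: 40 h compound treatment at 37 C/5% CO2, with viability then determined by CellTiter-Glo luminescence. Values serve as the DNA repair-proficient reference for differential cytotoxicity.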

[3] = qHTS assay for identifying genotoxic compounds that show differential cytotoxicity against isogenic chicken DT40 cell lines with known DNA damage response pathways - Rev3 mutant cell line (AID 743014); further: nearly all actives have a fitted effect of over 55% in size; further: potency means the concentration at half of the fitted maximal effect
[4] = qHTS assay for identifying genotoxic compounds that show differential cytotoxicity against isogenic chicken DT40 cell lines with known DNA damage response pathways - Rad54/Ku70 mutant cell line (AID 743015); further: nearly all actives have a fitted effect of over 60% in size; further: potency means the concentration at half of the fitted maximal effect
[5] = qHTS assay to identify small molecule antagonists of the androgen receptor (AR) signaling pathway - cell viability counter screen (AID 743033; further: nearly all actives have a fitted effect of over 45% in size; further: potency means the concentration at half of the fitted maximal effect)
[6] = target: Androgen receptor (Homo sapiens) (UniProt P10275); assay: qHTS assay to identify small molecule antagonists of the androgen receptor (AR) signaling pathway (AID 743035; active means well fitted inhibition curve with a large enough effect in the signal ratio in the repeat runs, not every such curve was filed as active; the % refers to the signal ratio; further: potency means the concentration at half of the fitted maximal effect)
Chain of Androgen receptor (Homo sapiens) (P10275 whole entry, looked up): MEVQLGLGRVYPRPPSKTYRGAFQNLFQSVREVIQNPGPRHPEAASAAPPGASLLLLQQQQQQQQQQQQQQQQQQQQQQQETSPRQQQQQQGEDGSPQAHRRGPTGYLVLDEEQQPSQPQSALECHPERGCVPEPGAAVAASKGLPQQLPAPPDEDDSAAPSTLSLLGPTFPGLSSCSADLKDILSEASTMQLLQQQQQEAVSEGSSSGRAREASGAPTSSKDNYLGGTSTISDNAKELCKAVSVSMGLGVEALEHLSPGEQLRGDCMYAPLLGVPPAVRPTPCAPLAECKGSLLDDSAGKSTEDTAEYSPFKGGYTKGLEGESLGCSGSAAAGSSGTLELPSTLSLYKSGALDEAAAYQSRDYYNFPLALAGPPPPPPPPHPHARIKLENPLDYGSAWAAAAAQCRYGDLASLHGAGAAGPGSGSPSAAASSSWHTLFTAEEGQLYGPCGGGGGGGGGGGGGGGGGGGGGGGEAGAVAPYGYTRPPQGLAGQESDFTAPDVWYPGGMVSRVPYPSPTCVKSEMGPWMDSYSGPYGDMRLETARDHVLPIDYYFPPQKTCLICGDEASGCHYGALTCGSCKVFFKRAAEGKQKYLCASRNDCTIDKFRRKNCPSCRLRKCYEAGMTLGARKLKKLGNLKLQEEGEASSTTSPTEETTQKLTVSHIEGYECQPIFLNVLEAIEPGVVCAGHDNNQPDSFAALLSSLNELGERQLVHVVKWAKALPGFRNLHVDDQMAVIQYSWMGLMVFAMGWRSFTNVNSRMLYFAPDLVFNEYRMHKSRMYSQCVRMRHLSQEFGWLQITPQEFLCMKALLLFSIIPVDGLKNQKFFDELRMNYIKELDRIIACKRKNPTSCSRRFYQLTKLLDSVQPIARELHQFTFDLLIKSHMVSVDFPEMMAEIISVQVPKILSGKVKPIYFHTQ
Procedure, shortened: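 Cell line: GeneBLAzer AR-UAS-bla GripTite (HEK293). Stimulus: R1881 added after compound. Exposure: 16 h, 37C, 5% CO2. Readout: LiveBLAzer B/G FRET fluorescence after 2 h at room temperature.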

[7] = target: Androgen receptor (Homo sapiens) (UniProt P10275); assay: qHTS assay to identify small molecule agonists of the androgen receptor (AR) signaling pathway using the MDA cell line (AID 743040; further: nearly all actives have a fitted effect of over 20% in size; further: potency means the concentration at half of the fitted maximal effect)
Procedure, shortened: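 Luminescence from ONE-Glo, read after 30 min at room temperature, reflects MMTV-driven luciferase in MDA-kb2 cells (AR- and GR-responsive). Treatment lasted 16 h at 37C, 0% CO2.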

[8] = qHTS assay to identify small molecule antagonists of the androgen receptor (AR) signaling pathway using the MDA cell line - cell viability counter screen (AID 743041; further: nearly all actives have a fitted effect of over 45% in size; further: potency means the concentration at half of the fitted maximal effect)
Procedure, shortened: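 Viability counter screen run alongside the AR antagonist reporter: cells seeded 5 h before compound, R1881 added, 16 h incubation at 37C without CO2, fluorescent CellTiter-Fluor signal quantified.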

[9] = target: Androgen receptor (Homo sapiens) (UniProt P10275); assay: qHTS assay to identify small molecule antagonists of the androgen receptor (AR) signaling pathway using the MDA cell line (AID 743042; further: nearly all actives have a fitted effect of over 55% in size; further: potency means the concentration at half of the fitted maximal effect)
Procedure, shortened: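 MDA-kb2 cells (human breast carcinoma, stably carrying an MMTV-luciferase reporter responsive to AR and GR) were plated at 3,000 cells/well and preincubated 5 hr at 37C, then given compound plus R1881 agonist for 16 h. ONE-Glo luminescence was read.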

[10] = qHTS assay to identify small molecule antagonists of the thyroid receptor (TR) signaling pathway - cell viability counter screen (AID 743064); further: nearly all actives have a fitted effect of over 50% in size; further: potency means the concentration at half of the fitted maximal effect
Procedure, shortened: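 In-well cytotoxicity read by CellTiter-Fluor (30 min, 37 C) following 23.5 h exposure of GH3 cells bearing a TRE-luciferase sensor. Compounds were added alongside 1 nM (final) T3 to drive TR transactivation.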

[11] = qHTS assay to identify small molecule antagonists of the thyroid receptor (TR) signaling pathway (AID 743065); further: nearly all actives have a fitted effect of over 55% in size; further: potency means the concentration at half of the fitted maximal effect
Procedure, shortened: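 GH3.TRE-Luc rat pituitary cells carrying two TR response elements driving luciferase were plated for 4 h, given compound plus 1 nM T3 (final), and incubated 23.5 h at 37 C. ONE-Glo luminescence measured reporter inhibition; CellTiter-Fluor fluorescence tracked cytotoxicity.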

[12] = system: thyroid hormone receptor (rat, GH3 cells); assay: qHTS assay to identify small molecule agonists of the thyroid receptor (TR) signaling pathway (AID 743066; calls by dose curve)
[13] = qHTS assay to identify small molecule antagonists of the estrogen receptor alpha (ER-alpha) signaling pathway - cell viability counter screen (AID 743074; calls by dose curve;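 further: HEK293 cells carrying ER-alpha-UAS-bla reporter stimulated with 17beta-estradiol; nearly all actives have a fitted effect of over 45% in size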; further: potency means the concentration at half of the fitted maximal effect)
[14] = qHTS assay to identify small molecule antagonists of the estrogen receptor alpha (ER-alpha) signaling pathway using the BG1 cell line - cell viability counter screen (AID 743081);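 further: compound given together with 17beta-estradiol as the ER stimulus; nearly all actives have a fitted effect of over 45% in size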; further: potency means the concentration at half of the fitted maximal effect
Aromatase (Homo sapiens) = Aromatase (Homo sapiens) (UniProt P11511); assay: qHTS assay to identify aromatase inhibitors (AID 743083); further: nearly all actives have a fitted effect of over 55% in size; further: potency means the concentration at half of the fitted maximal effect
Chain of Aromatase (Homo sapiens) (P11511 whole entry, looked up): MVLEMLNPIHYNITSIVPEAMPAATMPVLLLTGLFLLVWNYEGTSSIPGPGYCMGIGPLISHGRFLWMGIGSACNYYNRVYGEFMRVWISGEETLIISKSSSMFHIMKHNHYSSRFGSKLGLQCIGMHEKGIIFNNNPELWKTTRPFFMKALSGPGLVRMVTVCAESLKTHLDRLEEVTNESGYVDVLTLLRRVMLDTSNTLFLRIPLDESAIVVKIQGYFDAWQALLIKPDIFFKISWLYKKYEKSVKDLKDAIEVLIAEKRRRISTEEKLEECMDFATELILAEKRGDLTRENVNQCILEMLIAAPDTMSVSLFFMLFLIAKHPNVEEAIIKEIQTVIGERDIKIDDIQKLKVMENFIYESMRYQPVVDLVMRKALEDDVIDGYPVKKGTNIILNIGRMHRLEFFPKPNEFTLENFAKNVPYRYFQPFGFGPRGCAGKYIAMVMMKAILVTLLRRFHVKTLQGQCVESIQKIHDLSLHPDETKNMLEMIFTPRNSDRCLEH

[15] = target: Androgen receptor (Homo sapiens) (UniProt P10275); assay: qHTS assay to identify small molecule agonists of the androgen receptor (AR) signaling pathway (AID 743036; active means well fitted activation curve with a large enough effect in the signal ratio in the repeat runs, with a control signal flat, not every such curve was filed as active; the % refers to the signal ratio)
Procedure, shortened: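 Activation was read as beta-lactamase FRET signal from LiveBLAzer B/G substrate, added for 2 h at room temperature. Before that, GeneBLAzer AR-UAS-bla GripTite (HEK293) cells had 16 h compound exposure at 37C.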

[16] = target: Estrogen receptor (Homo sapiens) (UniProt P03372); assay: qHTS assay to identify small molecule antagonists of the estrogen receptor alpha (ER-alpha) signaling pathway (AID 743069; active means well fitted curve in the direction sought with a large enough effect in the signal ratio in the repeat runs, not every such curve was filed as active; the % refers to the signal ratio)
Chain of Estrogen receptor (Homo sapiens) (P03372 whole entry, looked up): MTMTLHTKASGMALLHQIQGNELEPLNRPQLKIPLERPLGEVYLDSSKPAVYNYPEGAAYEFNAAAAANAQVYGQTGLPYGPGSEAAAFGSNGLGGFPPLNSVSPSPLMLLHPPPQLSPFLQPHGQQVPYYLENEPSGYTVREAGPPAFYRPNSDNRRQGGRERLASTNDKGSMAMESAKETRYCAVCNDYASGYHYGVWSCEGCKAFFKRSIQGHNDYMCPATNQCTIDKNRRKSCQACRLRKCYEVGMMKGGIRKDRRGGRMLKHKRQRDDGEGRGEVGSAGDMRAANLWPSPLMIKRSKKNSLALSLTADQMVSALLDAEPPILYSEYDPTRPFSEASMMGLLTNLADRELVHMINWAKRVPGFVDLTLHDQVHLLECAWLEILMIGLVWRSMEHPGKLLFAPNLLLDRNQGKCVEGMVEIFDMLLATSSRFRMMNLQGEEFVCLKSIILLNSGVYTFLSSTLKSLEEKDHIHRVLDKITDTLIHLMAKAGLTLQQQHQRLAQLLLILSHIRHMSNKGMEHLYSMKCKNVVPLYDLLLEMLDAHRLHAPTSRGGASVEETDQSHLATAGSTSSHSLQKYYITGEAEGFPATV
Procedure, shortened: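 Estradiol-stimulated ER-alpha-UAS-bla HEK293 cells, 18 hr compound exposure at 37C. LiveBLAzer B/G substrate, 2 hr RT, fluorescence read.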

[17] = target: Estrogen receptor (Homo sapiens) (UniProt P03372); assay: qHTS assay to identify small molecule agonists of the estrogen receptor alpha (ER-alpha) signaling pathway (AID 743075; calls by dose curve;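 further: HEK293 GripTite cells with ER-alpha and UAS-driven beta-lactamase reporter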)
[18] = target: Estrogen receptor (Homo sapiens) (UniProt P03372); assay: qHTS assay to identify small molecule agonists of the estrogen receptor alpha (ER-alpha) signaling pathway using the BG1 cell line (AID 743079); further: nearly all actives have a fitted effect of over 20% in size; further: potency means the concentration at half of the fitted maximal effect
[19] = qHTS assay to identify small molecule antagonists of the estrogen receptor alpha (ER-alpha) signaling pathway using the BG1 cell line (AID 743080; calls by dose curve;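 further: BG1 cells stimulated with 17beta-estradiol alongside compound; series mostly up to about 70 µM; nearly all actives have a fitted effect of over 25% in size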)
Procedure, shortened: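 After 5 days in phenol-red-free 10% charcoal-stripped FBS medium, BG1-Luc-4E2 cells were seeded, left 24 h at 37 C, co-treated with compounds and 17beta-estradiol for 21.5 h, then assayed for viability and luciferase.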

| Structure (SMILES) | Potency [1] | Potency [2] | Potency [3] | Potency [4] | Potency [5] | Potency [6] | Potency [7] | Potency [8] | Potency [9] | Potency [10] | Potency [11] | Potency [12] | Potency [13] | Potency [14] | Potency (Aromatase (Homo sapiens)) | Potency [15] | Potency [16] | Potency [17] | Potency [18] | Potency [19] |
| --- | --- | --- | --- | --- | --- | --- | --- | --- | --- | --- | --- | --- | --- | --- | --- | --- | --- | --- | --- | --- |
| NC(N)=NCC1COC2(CCCCC2)O1 (centres undefined) | inactive | inactive | inactive | inactive | inactive | inactive | inactive | inactive | inactive | inactive | inactive | inactive | inactive | inactive | inactive | – | – | – | – | – |
| C=C1[C@H](CO)[C@@H](O)C[C@@H]1n1cnc2c(=O)[nH]c(N)nc21 | inactive | 0.0237 µM (active) | 0.0237 µM (active) | 0.0335 µM (active) | inactive | – | inactive | inactive | inactive | – | – | – | inactive | inactive | inactive | inactive | – | – | – | – |
| CC1(C)C[C@@H]1C(=O)N/C(=C\CCCCSC[C@H](N)C(=O)O)C(=O)O | inactive | inactive | inactive | inactive | inactive | inactive | inactive | inactive | inactive | inactive | inactive | inactive | inactive | inactive | inactive | inactive | – | – | – | – |
| COc1c(O)cc2c(c1O)[C@@H]1O[C@H](CO)[C@@H](O)[C@H](O)[C@H]1OC2=O | inactive | inactive | inactive | inactive | inactive | inactive | inactive | inactive | inactive | inactive | – | inactive | – | inactive | inactive | – | inactive | inactive | inactive | inactive |
| N#Cc1nc(Cl)c(Cl)c(Cl)c1Cl | 19.5 µM (active) | 1.54 µM (active) | 1.72 µM (active) | 1.54 µM (active) | 9.77 µM (active) | – | inactive | 30.6 µM (active) | 6.86 µM (active) | 2.43 µM (active) | 1.72 µM (active) | – | – | inactive | 4.86 µM (active) | – | – | – | – | – |
| C[N+]1(CCCCC[N+]2(C)CCCC2)CCCC1 | inactive | inactive | inactive | inactive | inactive | inactive | inactive | inactive | inactive | inactive | inactive | inactive | inactive | inactive | inactive | inactive | inactive | inactive | inactive | inactive |
| CC1(C)CCC(NC(=O)[C@@H](N)CCC(=O)O)CC1 | inactive | inactive | inactive | inactive | inactive | inactive | inactive | inactive | inactive | inactive | inactive | inactive | inactive | inactive | inactive | inactive | inactive | inactive | inactive | inactive |
| Cc1cc(C(=O)NCCc2ccc(S(=O)(=O)NC(=O)NN3CCCCCC3)cc2)no1 | inactive | inactive | inactive | inactive | inactive | inactive | inactive | inactive | inactive | inactive | inactive | inactive | inactive | inactive | inactive | inactive | – | – | – | – |
| CCOC(=O)[C@H](CCc1ccccc1)N[C@@H](C)C(=O)N1[C@H](C(=O)O)C[C@H]2CCCC[C@@H]21 | inactive | inactive | inactive | inactive | inactive | inactive | inactive | inactive | inactive | – | inactive | inactive | inactive | inactive | inactive | inactive | – | – | – | – |
| C=C1C(CCl)(CCl)C2(Cl)C(Cl)C(Cl)C1(Cl)C2(Cl)Cl (centres undefined) | 13.4 µM (active) | 4.73 µM (active) and 30.3 µM (active) | 2.98 µM (active) and 4.28 µM (active) | 5.96 µM (active) and 17 µM (active) | inactive and 54.3 µM (active) | 34.3 µM (active) | inactive | inactive | 26.6 µM (active) | 5.96 µM (active) and 67.8 µM (active) | 5.31 µM (active) and 48 µM (active) | inactive | 23.9 µM (active) | inactive | 29.8 µM (active) and 60.4 µM (active) | – | – | – | – | – |
| CC[C@@H](C(=O)[C@@H](C)[C@@H](O)[C@H](C)CCc1ccc(C)c(O)c1C(=O)O)[C@H]1O[C@](CC)([C@H]2CC[C@](O)(CC)[C@H](C)O2)C[C@@H]1C | 23.9 µM (active) | 5.96 µM (active) | 4.73 µM (active) | 6.68 µM (active) | 6.74 µM (active) | 15.1 µM (active) | 1.88 µM (active) | 11.1 µM (active) | inactive | 3.35 µM (active) | – | inactive | 19 µM (active) | – | inactive | – | – | inactive | inactive | – |
| COc1cc(/C=C/C(=O)CC(=O)/C=C/c2ccc(O)c(OC)c2)ccc1O | inactive | 8.41 µM (active) and 21.1 µM (active) and 17.3 µM (active) | 11.9 µM (active) and 12.3 µM (active) | 10.6 µM (active) and 26.6 µM (active) and 10.9 µM (active) | inactive and 43.9 µM (active) | – | inactive | inactive | 26.6 µM (active) and inactive and 13.8 µM (active) | – | 23.7 µM (active) and 17.3 µM (active) | inactive | inactive and 49.3 µM (active) | inactive and 54.8 µM (active) | inactive and 48.9 µM (active) | – | – | inactive | 23.7 µM (active) and inactive | inactive |
| C(=C\c1ccncc1)/c1ccccc1 | inactive | inactive and 26.6 µM (active) | inactive and 26.6 µM (active) | inactive and 26.6 µM (active) | inactive | – | – | inactive | – | inactive | inactive | inactive | inactive | inactive | inactive and 21.1 µM (active) | – | inactive | inactive | 13.3 µM (active) | – |
